PubChem BioAssay (NCATS)
Values joined by “and” are separate entries in the source; they are usually repeats but may differ in a detail not shown here. Equal values may be shown once. Inconclusive results are not listed. A call without a number means that no potency is given here. Active and inactive are the calls of the source. Unless noted, calls come from the whole dose curve; as a rule, active = well fitted inhibition curve with a large enough effect; inconclusive = small, poorly fitted or top-dose-only effect; inactive = flat fitted curve, though single readings scatter.

Experiments:
[1] = molecular target: Estrogen receptor (Homo sapiens) (UniProt P03372); test: qHTS assay for small molecule agonists of estrogen receptor alpha signaling (AID 588514; calls by dose curve; note: nearly all actives have a fitted effect of over 70% in size)
Method in brief: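 ER-alpha-UAS-bla GripTite HEK293 cells, 5000/well in 2% charcoal/dextran-stripped FBS medium, treated with compound titrations 18 h at 37 C. CCF4 beta-lactamase read by fluorescence after 2 h RT; normalised to 20 nM 17-beta-estradiol (100%) and DMSO (0%), Hill fit for EC50 and efficacy.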

[2] = molecular target: Glucocorticoid receptor (Homo sapiens) (UniProt P04150); test: qHTS assay for small molecule agonists of glucocorticoid receptor signaling (AID 588532; active = well fitted curve in the direction sought with a large enough effect in the signal ratio, with a control signal flat; the % refers to the signal ratio); conditions: HeLa MMTV-bla, beta-lactamase ratio, agonist, 18 h; stronger effect = higher value; percent of dexamethasone control, DMSO zero
Method in brief: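 Stimulation of a glucocorticoid response element-driven beta-lactamase gene was measured in HeLa cells. Responses were scaled between DMSO basal and 0.1 uM dexamethasone, then fitted for half-maximal stimulation.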

[3] = molecular target: Glucocorticoid receptor (Homo sapiens) (UniProt P04150); test: qHTS assay for small molecule antagonists of glucocorticoid receptor signaling (AID 588533; active = well fitted inhibition curve with a large enough effect in the signal ratio, with a control signal flat, not every such curve was filed as active; the % refers to the signal ratio;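 note: cells stimulated with 2 nM dexamethasone as agonist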)
Method in brief: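 Antagonist-mode qHTS: compound titrations added to GRE-bla HeLa cells, then dexamethasone 2 nM final; 18 h, 37 C. CCF4 FRET fluorescence normalized to dexamethasone and DMSO; IC50 from Hill fit.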

[4] = molecular target: Peroxisome proliferator-activated receptor delta (Homo sapiens) (UniProt Q03181); test: qHTS assay for small molecule agonists of peroxisome proliferator-activated receptor delta signaling (AID 588534; calls by dose curve)
Method in brief: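 Cells carrying a PPAR-delta beta-lactamase reporter were treated with compounds for 18 h at 37 °C in agonist mode. CCF4 fluorescence was read after 2 h; EC50 and efficacy from Hill fits.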

[5] = qHTS assay for small molecule antagonists of peroxisome proliferator-activated receptor delta signaling (AID 588535; active = well fitted inhibition curve with a large enough effect in the signal ratio, with a control signal flat, not every such curve was filed as active; the % refers to the signal ratio;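 for max response: cells co-treated with a PPAR-delta agonist as stimulator during compound exposure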); conditions: HEK293T PPARd-UAS-bla, beta-lactamase FRET ratio, 18 h; 460 nm channel
Method in brief: (§1)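 Reporter: UAS-bla under PPAR-delta response element, HEK293T host. Medium: 2% charcoal/dextran FBS. Dosing: titration, 18 hrs, 37 C. Detection: CCF4, 2 hrs RT, 405 ex/460 and 530 em.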

[6] = molecular target: Peroxisome proliferator-activated receptor delta (Homo sapiens) (UniProt Q03181); test: as above
Method in brief: as §1

[7] = molecular target: Peroxisome proliferator-activated receptor gamma (Homo sapiens) (UniProt P37231); test: qHTS assay for small molecule agonists of peroxisome proliferator-activated receptor gamma signaling (AID 588536; active = well fitted curve in the direction sought with a large enough effect in the signal ratio, with a control signal flat, not every such curve was filed as active; the % refers to the signal ratio)
Method in brief: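 Ratiometric blue/green fluorescence (405 nm excitation; 460 and 530 nm emission) from CCF4-loaded HEK293 reporter cells serves as signal. Exposure to test compounds lasts 16 h at 37 C in medium containing 1% charcoal/dextran-treated serum.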

[8] = molecular target: Vitamin D3 receptor (Homo sapiens) (UniProt P11473); test: qHTS assay for small molecule antagonists of vitamin D receptor signaling (AID 588541; calls by dose curve;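 note: receptor activated by calcitriol during compound treatment; series mostly up to about 77 µM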)
Method in brief: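 VDR-UAS-bla HEK293T cells (2000/well, 2% charcoal-stripped FBS) were treated with titrated compounds plus 1-alpha,25-dihydroxyvitamin D3 (50 nM or 3 nM final) for 16 h at 37 C. CCF4 beta-lactamase fluorescence was read; Hill fits gave IC50.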

[9] = molecular target: Vitamin D3 receptor (Homo sapiens) (UniProt P11473); test: qHTS assay for small molecule agonists of vitamin D receptor signaling (AID 588543; calls by dose curve)
Method in brief: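 β-lactamase reporter, VDR-UAS-bla HEK293T, agonist mode. Cells plated 5 h at 37 °C, compound titration 16 h at 37 °C, CCF4 dye 2 h RT, ratio 460/530 nm. Hill fit → EC50, efficacy vs 50 nM 1α,25-(OH)2D3.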

[10] = qHTS assay for small molecule antagonists of retinoid X receptor alpha signaling (AID 588546); conditions: HEK293T RXRa-UAS-bla, beta-lactamase ratio, antagonist mode; measured here: W530 green channel, cytotoxicity proxy;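 note: cells stimulated with 9-cis-retinoic acid as agonist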
Method in brief: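 Beta-lactamase reporter inhibition, read as CCF4 fluorescence ratio (ex 405, em 460/530 nm) after 2 h at RT. HEK293T UAS-bla cells, 2500/well, were stimulated with 9-cis-RA at 500 or 100 nM final alongside test compound for 18 h at 37 C.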

[11] = molecular target: Thyroid hormone receptor beta (Homo sapiens) (UniProt P10828); test: qHTS assay for small molecule antagonists of thyroid hormone receptor beta signaling (AID 588547; active = well fitted inhibition curve with a large enough effect in the signal ratio, with a control signal flat, not every such curve was filed as active; the % refers to the signal ratio;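 note: cells stimulated with 0.4 nM T3 agonist during compound exposure; series mostly up to about 77 µM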); conditions: TR-UAS-bla HEK293, beta-lactamase ratio, antagonist mode, 18 h
Method in brief: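 TR-UAS-bla GripTite HEK293 cells in 2% charcoal/dextran FBS medium were preincubated 4 h at 37 C, given compound (0.59 nM to 92 uM) plus 0.4 nM T3 (final) for 18 h, then CCF4 for 2 h at RT; Hill fit gave IC50.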

[12] = molecular target: Voltage-gated inwardly rectifying potassium channel KCNH2 (Homo sapiens) (UniProt Q12809); test: qHTS Assay for Small Molecule Inhibitors of the Human hERG Channel Activity (AID 588834);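 note: lower thallium flux fluorescence means stronger hERG block; nearly all actives have a fitted effect of over 50% in size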; note: potency is the fitted concentration of half-maximal effect
Method in brief: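 Concentration-response qHTS measuring drop in thallium-sensitive dye signal. U2OS cells carrying BacMam hERG; compound exposure ~10 min, then stimulation buffer and 2 min read at 1 sec intervals.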

[13] = molecular target: Luciferin 4-monooxygenase (Photinus pyralis) (UniProt P08659); test: Biochemical firefly luciferase enzyme assay for NPC (AID 624030);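 note: purified P. pyralis luciferase at 10 nM with luciferin and ATP substrate; series mostly up to about 59 µM; nearly all actives have a fitted effect of over 70% in size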
Method in brief: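 Counter-screen for direct inhibition of the luciferase enzyme by approved-drug library compounds, run at 10 nM enzyme in 50 mM Tris acetate (final). Luminescence was read within 5 min of enzyme-buffer addition and normalized to PTC124 versus DMSO (0%).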

[14] = molecular target: Androgen receptor (Homo sapiens) (UniProt P10275); test: qHTS assay for small molecule antagonists of androgen receptor signaling (AID 588516; active = well fitted curve in the direction sought with a large enough effect in the signal ratio, with a control signal flat, not every such curve was filed as active; the % refers to the signal ratio)
Method in brief: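 HEK293 AR-UAS-bla cells, 10% dialyzed FBS medium; cpd titration + R1881 10 nM final, 16 h 37 C; CCF4 2 h RT; FRET ratio; IC50/efficacy via Hill fit.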

[15] = molecular target: Peroxisome proliferator-activated receptor gamma (Homo sapiens) (UniProt P37231); test: qHTS assay for small molecule antagonists of peroxisome proliferator-activated receptor gamma signaling (AID 588537; active = well fitted inhibition curve with a large enough effect in the signal ratio, with a control signal flat, not every such curve was filed as active; the % refers to the signal ratio; note: potency is the fitted concentration of half-maximal effect)
Method in brief: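 We seeded GeneBLAzer HEK293 reporter cells at 3000 per well, allowed 6-6.5 h attachment at 37 C, then co-treated with test compound titrations and 50 nM rosiglitazone overnight (16 h). Inhibition was quantified from 460/530 nm emission ratios.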

[16] = qHTS assay for small molecule agonists of retinoid X receptor alpha signaling (AID 588544; calls by dose curve); conditions: HEK293T RXRa-UAS-bla, beta-lactamase reporter, 18 h; 530 nm emission
[17] = molecular target: Retinoic acid receptor RXR-alpha (Homo sapiens) (UniProt P19793); test: as above
Sequence of Retinoic acid receptor RXR-alpha (Homo sapiens) (P19793 whole entry, looked up): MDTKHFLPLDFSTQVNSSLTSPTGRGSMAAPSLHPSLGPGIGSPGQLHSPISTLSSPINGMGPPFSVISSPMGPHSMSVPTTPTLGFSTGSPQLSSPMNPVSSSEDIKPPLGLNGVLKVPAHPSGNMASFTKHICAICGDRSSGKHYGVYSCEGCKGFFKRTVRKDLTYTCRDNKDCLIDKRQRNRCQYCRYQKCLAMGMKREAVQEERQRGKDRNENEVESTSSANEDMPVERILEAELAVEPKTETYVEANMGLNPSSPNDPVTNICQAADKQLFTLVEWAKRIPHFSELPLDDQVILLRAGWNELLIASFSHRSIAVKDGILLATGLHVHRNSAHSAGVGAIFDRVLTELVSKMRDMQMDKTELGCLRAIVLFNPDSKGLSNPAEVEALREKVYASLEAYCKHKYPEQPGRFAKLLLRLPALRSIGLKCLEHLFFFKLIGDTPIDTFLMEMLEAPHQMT

Sequence of Glucocorticoid receptor (Homo sapiens) (P04150 whole entry, looked up): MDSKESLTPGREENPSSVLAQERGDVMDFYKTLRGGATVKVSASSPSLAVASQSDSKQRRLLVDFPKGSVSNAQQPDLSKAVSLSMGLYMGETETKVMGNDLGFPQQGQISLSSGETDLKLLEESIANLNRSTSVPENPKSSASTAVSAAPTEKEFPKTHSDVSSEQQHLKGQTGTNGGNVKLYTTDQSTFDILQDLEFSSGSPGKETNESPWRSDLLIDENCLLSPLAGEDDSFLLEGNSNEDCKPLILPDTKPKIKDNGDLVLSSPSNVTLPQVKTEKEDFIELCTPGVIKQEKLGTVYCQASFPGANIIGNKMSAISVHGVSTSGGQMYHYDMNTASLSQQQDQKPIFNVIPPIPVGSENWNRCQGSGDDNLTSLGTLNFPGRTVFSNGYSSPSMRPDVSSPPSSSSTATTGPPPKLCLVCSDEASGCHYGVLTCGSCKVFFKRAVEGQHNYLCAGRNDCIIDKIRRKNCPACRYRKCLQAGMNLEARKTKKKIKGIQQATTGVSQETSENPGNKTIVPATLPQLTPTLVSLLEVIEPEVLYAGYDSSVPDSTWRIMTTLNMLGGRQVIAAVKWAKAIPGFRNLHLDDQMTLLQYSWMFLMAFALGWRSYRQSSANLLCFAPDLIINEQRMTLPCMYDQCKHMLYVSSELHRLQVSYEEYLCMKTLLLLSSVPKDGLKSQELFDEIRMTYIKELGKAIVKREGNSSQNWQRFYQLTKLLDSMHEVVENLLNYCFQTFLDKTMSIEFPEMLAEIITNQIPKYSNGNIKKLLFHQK
Sequence of Peroxisome proliferator-activated receptor delta (Homo sapiens) (Q03181 whole entry, looked up): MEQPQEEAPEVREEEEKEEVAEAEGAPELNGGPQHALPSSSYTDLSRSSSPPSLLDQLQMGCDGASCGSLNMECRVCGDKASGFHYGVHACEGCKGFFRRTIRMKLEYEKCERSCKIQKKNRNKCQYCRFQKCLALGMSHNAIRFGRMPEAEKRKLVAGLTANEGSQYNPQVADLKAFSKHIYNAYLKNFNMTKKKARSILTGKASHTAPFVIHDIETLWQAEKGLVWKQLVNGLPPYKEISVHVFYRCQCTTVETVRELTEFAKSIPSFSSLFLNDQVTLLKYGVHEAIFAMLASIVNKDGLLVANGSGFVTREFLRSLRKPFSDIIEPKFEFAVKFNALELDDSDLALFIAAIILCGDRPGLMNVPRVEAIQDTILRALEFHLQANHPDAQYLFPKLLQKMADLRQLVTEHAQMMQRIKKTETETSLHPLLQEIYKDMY
Sequence of Vitamin D3 receptor (Homo sapiens) (P11473 whole entry, looked up): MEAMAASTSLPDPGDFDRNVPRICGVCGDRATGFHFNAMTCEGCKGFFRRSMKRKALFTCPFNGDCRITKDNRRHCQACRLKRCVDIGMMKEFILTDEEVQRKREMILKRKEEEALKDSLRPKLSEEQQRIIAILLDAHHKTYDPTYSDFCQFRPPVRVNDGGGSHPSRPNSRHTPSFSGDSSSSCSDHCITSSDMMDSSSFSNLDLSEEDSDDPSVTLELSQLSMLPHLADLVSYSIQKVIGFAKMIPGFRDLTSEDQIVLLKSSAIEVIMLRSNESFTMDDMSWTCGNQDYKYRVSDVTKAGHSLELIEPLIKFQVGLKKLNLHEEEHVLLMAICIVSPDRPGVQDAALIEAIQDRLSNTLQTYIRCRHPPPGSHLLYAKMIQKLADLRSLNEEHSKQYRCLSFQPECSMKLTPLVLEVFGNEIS
Sequence of Voltage-gated inwardly rectifying potassium channel KCNH2 (Homo sapiens) (Q12809 whole entry, looked up): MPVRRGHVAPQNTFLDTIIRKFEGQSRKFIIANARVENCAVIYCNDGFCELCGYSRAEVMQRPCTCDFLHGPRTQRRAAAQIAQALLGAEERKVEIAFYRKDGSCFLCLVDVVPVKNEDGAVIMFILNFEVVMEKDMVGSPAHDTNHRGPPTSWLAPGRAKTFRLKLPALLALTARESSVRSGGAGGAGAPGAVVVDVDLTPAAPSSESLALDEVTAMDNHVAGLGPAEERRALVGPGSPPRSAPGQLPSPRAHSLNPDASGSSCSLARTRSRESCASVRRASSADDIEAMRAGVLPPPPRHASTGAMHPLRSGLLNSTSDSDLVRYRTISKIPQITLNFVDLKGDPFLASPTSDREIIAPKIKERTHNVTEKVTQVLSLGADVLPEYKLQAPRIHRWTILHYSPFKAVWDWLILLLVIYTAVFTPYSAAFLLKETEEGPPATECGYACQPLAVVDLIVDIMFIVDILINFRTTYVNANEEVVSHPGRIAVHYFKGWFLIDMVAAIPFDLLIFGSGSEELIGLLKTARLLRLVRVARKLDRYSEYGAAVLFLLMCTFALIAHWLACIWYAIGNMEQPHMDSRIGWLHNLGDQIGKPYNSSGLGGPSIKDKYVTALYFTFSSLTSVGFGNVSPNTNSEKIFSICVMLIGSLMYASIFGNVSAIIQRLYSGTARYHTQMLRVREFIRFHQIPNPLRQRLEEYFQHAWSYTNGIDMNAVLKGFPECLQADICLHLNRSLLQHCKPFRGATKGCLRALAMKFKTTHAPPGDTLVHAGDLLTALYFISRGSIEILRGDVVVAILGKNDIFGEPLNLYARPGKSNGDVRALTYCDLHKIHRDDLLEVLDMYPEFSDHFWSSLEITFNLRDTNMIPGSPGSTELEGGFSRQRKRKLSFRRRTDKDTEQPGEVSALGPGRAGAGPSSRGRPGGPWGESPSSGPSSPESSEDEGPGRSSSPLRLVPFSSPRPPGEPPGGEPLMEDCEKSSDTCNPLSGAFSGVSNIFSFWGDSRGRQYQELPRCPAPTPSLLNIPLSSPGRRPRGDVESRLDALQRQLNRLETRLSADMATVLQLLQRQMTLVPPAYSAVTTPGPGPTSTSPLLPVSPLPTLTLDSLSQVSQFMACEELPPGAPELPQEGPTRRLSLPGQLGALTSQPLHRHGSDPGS
Sequence of Thyroid hormone receptor beta (Homo sapiens) (P10828 whole entry, looked up): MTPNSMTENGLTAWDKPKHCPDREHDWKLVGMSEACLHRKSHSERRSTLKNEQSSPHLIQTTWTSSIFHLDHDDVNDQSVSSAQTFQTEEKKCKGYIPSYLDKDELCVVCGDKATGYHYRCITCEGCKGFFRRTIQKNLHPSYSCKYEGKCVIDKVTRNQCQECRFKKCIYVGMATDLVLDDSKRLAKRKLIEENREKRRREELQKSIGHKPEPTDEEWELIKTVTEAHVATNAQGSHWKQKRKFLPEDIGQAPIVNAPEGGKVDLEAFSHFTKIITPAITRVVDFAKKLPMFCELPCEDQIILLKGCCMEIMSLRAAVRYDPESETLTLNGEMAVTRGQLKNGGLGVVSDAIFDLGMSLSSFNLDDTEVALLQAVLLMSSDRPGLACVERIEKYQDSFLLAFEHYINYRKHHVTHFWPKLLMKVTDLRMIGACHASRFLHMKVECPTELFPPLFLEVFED
Sequence of Luciferin 4-monooxygenase (Photinus pyralis) (P08659 whole entry, looked up): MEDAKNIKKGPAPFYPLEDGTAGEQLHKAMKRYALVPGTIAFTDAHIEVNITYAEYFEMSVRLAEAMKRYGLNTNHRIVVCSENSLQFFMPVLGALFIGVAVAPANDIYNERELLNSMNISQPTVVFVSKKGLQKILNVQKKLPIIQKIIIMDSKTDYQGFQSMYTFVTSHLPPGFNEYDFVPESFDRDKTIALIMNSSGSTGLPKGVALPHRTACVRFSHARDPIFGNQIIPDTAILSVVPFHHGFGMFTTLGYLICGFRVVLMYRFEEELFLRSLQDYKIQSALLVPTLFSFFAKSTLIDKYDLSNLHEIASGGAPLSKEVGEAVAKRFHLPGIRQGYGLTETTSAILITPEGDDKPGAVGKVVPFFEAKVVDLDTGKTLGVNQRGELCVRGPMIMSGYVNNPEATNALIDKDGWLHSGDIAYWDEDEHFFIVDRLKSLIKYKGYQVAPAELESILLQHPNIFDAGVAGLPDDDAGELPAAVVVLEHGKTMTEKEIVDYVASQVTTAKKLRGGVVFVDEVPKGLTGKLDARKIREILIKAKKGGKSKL
Sequence of Peroxisome proliferator-activated receptor gamma (Homo sapiens) (P37231 whole entry, looked up): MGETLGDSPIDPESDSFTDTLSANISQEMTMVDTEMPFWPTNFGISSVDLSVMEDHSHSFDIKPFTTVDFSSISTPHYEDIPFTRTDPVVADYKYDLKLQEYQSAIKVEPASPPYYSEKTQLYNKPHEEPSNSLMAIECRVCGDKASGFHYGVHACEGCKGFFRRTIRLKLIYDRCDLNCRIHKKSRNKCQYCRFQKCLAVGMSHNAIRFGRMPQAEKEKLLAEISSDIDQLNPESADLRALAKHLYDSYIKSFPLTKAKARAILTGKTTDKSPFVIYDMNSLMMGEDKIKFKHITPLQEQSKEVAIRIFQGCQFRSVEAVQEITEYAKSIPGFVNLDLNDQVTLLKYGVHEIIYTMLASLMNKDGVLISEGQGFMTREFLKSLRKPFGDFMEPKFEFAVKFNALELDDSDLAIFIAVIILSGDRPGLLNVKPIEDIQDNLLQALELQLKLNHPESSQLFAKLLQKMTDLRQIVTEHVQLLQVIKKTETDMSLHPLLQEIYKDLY

## O=C(O)COc1ccccc1
[1]
  outcome: inactive
[2]
  activation: -4.12% (inactive)
[3]
  Potency: inactive
[4]
  outcome: inactive
[5]
  max response: 43.8%
[6]
  Potency: inactive
[7]
  outcome: inactive
[8]
  Potency: inactive
[9]
  outcome: inactive
[10]
  max response: 0.163%
[11]
  activity change % (negative = inhibition): -9.48% (inactive)
[12]
  Potency: inactive
[13]
  Potency: inactive

## Nc1cccc2c(N)cccc12
[14]
  Potency: inactive
[2]
  activation: -1.46% (inactive)
[4]
  outcome: inactive
[5]
  max response: 0.56%
[6]
  Potency: inactive

## CCCN(CCC)[C@@H]1CCc2ccc(O)cc2C1
[12]
  Potency: 2.51 µM (active)

## CCCN1CCO[C@@H]2c3cc(O)ccc3OC[C@H]21
[12]
  Potency: inactive

## NC1CC1c1ccccc1 (configuration not stated)
[12]
  Potency: inactive

## C[C@@H](N)Cc1cnc[nH]1
[12]
  Potency: inactive

## O=C1C(I)=CC(=C(c2cc(I)c(O)c(I)c2)c2ccccc2C(=O)O)C=C1I
[12]
  Potency: inactive

## O=C1CCCN1CC#CCN1CCCC1
[12]
  Potency: inactive

## NC1CCc2cc(O)c(O)cc2C1 (configuration not stated)
[12]
  Potency: inactive

## Cn1cnc(CCN)c1
[12]
  Potency: inactive

## O=C(O)CC[N+](=O)[O-]
[12]
  Potency: inactive

## NCCc1c[nH]c2ccccc12
[12]
  Potency: inactive

## O=C(O)[C@@H]1CCN1
[12]
  Potency: inactive

## c1ccc2sc(C3(N4CCCCC4)CCCCC3)cc2c1
[12]
  Potency: 2.82 µM (active)

## CS(=N)(=O)CC[C@H](N)C(=O)O (some centres not stated)
[12]
  Potency: inactive

## COc1ccc2c(c[n+](C)c3c4cc5c(cc4ccc23)OCO5)c1OC
[12]
  Potency: inactive

## CC(C)Oc1cccnc1N(C)C1CCN(Cc2ccccc2)CC1
[12]
  Potency: 6.31 µM (active)

## C[C@]12CCC3C(CC[C@H]4C[C@H](O)CC[C@]34C)C1CC[C@@H]2C(=O)CO (some centres not stated)
[12]
  Potency: inactive

## Clc1ccc(C(c2ccc(Cl)cc2)n2cc[n+](CC(OCc3ccc(Cl)cc3Cl)c3ccc(Cl)cc3Cl)c2)cc1 (configuration not stated)
[12]
  Potency: 11.2 µM (active)

## CC(C)(C)C(O)C(Oc1ccc(Cl)cc1)n1cncn1 (configuration not stated)
[7]
  outcome: inactive
[15]
  Potency: inactive
[8]
  Potency: inactive
[9]
  outcome: inactive
[10]
  max response: -12.3%
[11]
  activity change % (negative = inhibition): -8.05% (inactive)
[13]
  Potency: inactive

## CC[C@@H]1C(=O)OC[C@@H]1Cc1cncn1C
[12]
  Potency: inactive

## CN[C@@H](C)[C@H](O)c1ccccc1
[12]
  Potency: inactive

## O=C(O)Cc1cnc[nH]1
[12]
  Potency: inactive

## NCCc1c[nH]c2ccc(O)cc12
[12]
  Potency: inactive

## CC(=O)NCCc1c[nH]c2ccccc12
[12]
  Potency: inactive

## NC(CP(=O)(O)O)C(=O)O (configuration not stated)
[12]
  Potency: inactive

## c1ccc(CCCN2CCN(CCOC(c3ccccc3)c3ccccc3)CC2)cc1
[12]
  Potency: 0.501 µM (active)

## COc1cc(C(O)CN)ccc1O (configuration not stated)
[12]
  Potency: inactive

## Cc1nc(-c2ccc(-c3ccc(C(=O)N4CCc5cc6c(cc54)C4(CCN(C)CC4)CO6)cc3)c(C)c2)no1
[12]
  Potency: 7.94 µM (active)

## Oc1ccc2c3c1O[C@H]1c4[nH]c5c(c4C[C@@]4(O)[C@@H](C2)N(CC2CC2)CC[C@]314)C[C@@]1(O)[C@H]2Cc3ccc(O)c4c3[C@@]1(CCN2CC1CC1)[C@H]5O4
[12]
  Potency: inactive

## O=S(=O)(O)C(F)(F)C(F)(F)C(F)(F)C(F)(F)C(F)(F)C(F)(F)C(F)(F)C(F)(F)F
[7]
  outcome: inactive
[15]
  Potency: inactive
[8]
  Potency: inactive
[9]
  outcome: inactive
[16]
  max response: -11.4% and -1.61%
[17]
  Potency: inactive
[10]
  max response: -5.97% and -3.14%
[11]
  activity change % (negative = inhibition): -0.756% (inactive)

## Cc1c(C(=O)c2cccc3ccccc23)c2cccc3c2n1[C@H](CN1CCOCC1)CO3
[12]
  Potency: 6.31 µM (active)

## CN(C)[C@@H]1C(=O)C(C(N)=O)=C(O)[C@@]2(O)C(=O)C3=C(O)c4c(O)cccc4[C@@](C)(O)[C@H]3[C@H](O)[C@@H]12
[7]
  outcome: inactive
[15]
  Potency: inactive
[16]
  max response: 10.7% and 6.3% and 19.5%
[17]
  Potency: inactive
[10]
  max response: 16.2% and 7.17% and 21.1%
[11]
  activity change % (negative = inhibition): 2.86% (inactive) and -5.16% (inactive) and -23.7% (inactive)
[12]
  Potency: inactive
[13]
  Potency: inactive

## CNCCc1ccc(O)c(O)c1
[12]
  Potency: inactive

## S=C(NC1CCCCC1)N1CCC(c2cnc[nH]2)CC1
[12]
  Potency: inactive

## NC(=NCCC[C@H](N)C(=O)O)N[N+](=O)[O-]
[12]
  Potency: inactive

## CCCN(CCC)C1CCc2ccc(O)cc2C1 (configuration not stated)
[12]
  Potency: 2.24 µM (active)

## NC(N)=NOCCC(N)C(=O)O (configuration not stated)
[12]
  Potency: inactive

## O=[N+]([O-])c1c2ccccc2cc2ccccc12
[15]
  Potency: 31.6 µM (active)
[8]
  Potency: inactive
[9]
  outcome: inactive
[16]
  max response: 3.63%
[17]
  Potency: inactive
[11]
  activity change % (negative = inhibition): 0.364% (inactive)
[12]
  Potency: inactive
[13]
  Potency: inactive
